The values below come from PubChem BioAssay.

The inhibition is the change of the read-out against control, counted positive when it falls.

Assay [1] can be described thus: yeast TOR pathway RPL19A-GFP modulators, primary screen, cell-based, S. cerevisiae, multiplex flow cytometry (AID 1862; in the data active = percent of DMSO control GFP below about 86%;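 also: lower values mimic rapamycin by blocking the RPL19A rise seen in DMSO cells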). The following applies: S. cerevisiae RPL19A-GFP strain, flow cytometry fluorescence, 3 h; at 10 µM; stronger effect = lower value. For orientation: Flow cytometry measures light scatter and fluorescence of single cells or particles in a stream.
The nature of assay [2]: modulators of MEP2-GFP levels in yeast, primary screen, S. cerevisiae, multiplex flow cytometry (AID 1867;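 active = GFP response, as percent of the DMSO control, above the screen-wide mean plus 3 SD, about 139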;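 also: median GFP channel fluorescence of barcode-gated MEP2-GFP cells measured by flow cytometry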). Particulars: S. cerevisiae MEP2-GFP strain, 3 h, at 10 µM, stronger effect = higher value, 100% means same as DMSO wells.
A short description of assay [3]: modulators of CIT2-GFP expression in yeast, primary screen, S. cerevisiae, GFP fusion, multiplex flow cytometry (AID 1870;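 active = percent response above a set limit, the screen-wide mean plus 3 SD, cut at about 130% in these data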;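 also: barcoded CIT2-GFP strain pooled with four other GFP strains with rapamycin as positive control; median GFP fluorescence per well over plate mean of DMSO wells so 100% = DMSO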). Particulars: 3 h, at 10 µM, stronger effect = higher value.
Assay [4] in a line: modulators of LAP4-GFP expression in yeast, primary screen, S. cerevisiae, multiplex flow cytometry (AID 1873;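 active = GFP signal, as percent of the solvent control, above the screen mean plus 3 SD, about 149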). Particulars: 3 h, at 10 µM, stronger effect = higher value.
Assay [5] can be described thus: modulators of AGP1-GFP expression in yeast TOR pathway, primary screen, cell-based, multiplex flow cytometry, S. cerevisiae (AID 1887;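 active = GFP signal above the screen-wide mean plus 3 SD, that is over about 124.5% of the solvent control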;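 also: AGP1-GFP fusion strain of S. cerevisiae within a five-strain barcoded multiplex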). Particulars: 3 h, at 10 µM, stronger effect = higher value.
The nature of assay [6]: inhibitors of CD8+ T cell-vesicle binding, pilot screen, LFA-1/ICAM-1 modulator project, MLPCN validation set, flow cytometry (AID 2523;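 active = response below a set limit, under 55% cells CD8-positive and vesicle-bound, and CD8 cells' 90th-percentile brightness under 279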;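 as to vesicle binding response: mean PE anti-B7-1 fluorescence of CD8+ cells relative to row control; 100% = QL9-loaded vesicles with DMSO vehicle in the same plate row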). Particulars: 2C mouse CD8+ T cells, at 7 µM, stronger effect = lower value; double positive events: measured here: CD8+/vesicle+ event percentage.
In assay [7] the target is Integrin beta-1 (Homo sapiens) + Integrin alpha-4 (Homo sapiens) (UniProt P13612+P05556). Nature of the assay: inhibition of HUTS-21 binding to VLA-4, pilot screen, VLA-4 allosteric modulator project, U937 cells, HUTS-21 mAb, flow cytometry, validation set (AID 2674;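 active = inhibition above 50%, about 3 SD of the validation set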;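 also: antibody binding induced by the VLA-4 ligand LDV present at three times its Kd; 0% = LDV ligand with antibody and no compound and 100% = antibody without LDV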). Particulars: HUTS-21 LIBS mAb binding, at 6.7 µM, stronger effect = higher value, binding induced by LDV ligand.
Assay [8] in a line: superoxide lowering in aged yeast cells, pilot screen, validation compound set (AID 2706;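 active = superoxide response below 65% of plate, a cut near 3 SD across the whole screen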;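 also: yeast exposed to compound for one week at 30 degrees C before staining; 100% = mean of all compound wells on the same plate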). Particulars: S. cerevisiae aging, superoxide DHE fluorescence; at 10 µM; stronger effect = lower value.
In assay [9] the target is Beta-adrenergic receptor kinase 1 (Homo sapiens) (UniProt P25098). Nature of the assay: GRK2 binders displacing RNA aptamer, biochemical, validation, human GRK2, bead flow cytometry (AID 488806;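 active = aptamer binding inhibition above 30%, about 3 SD of noise from non-fluorescent compounds; inactive = inhibition at or below 30%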). The following applies: bead-bound GRK2, FAM-aptamer displacement, at 10 µM, stronger effect = higher value.
Assay [10] concerns the target Beta-2 adrenergic receptor (Homo sapiens) (UniProt P07550). The assay is described as follows: beta2AR agonists driving receptor internalization, pilot screen, cell-based, FAP fluorogen, flow cytometry, validation set (AID 504459;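 active = percent response above 42, roughly 3 SD of non-fluorescent test compounds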;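 also: agonist-driven loss of surface beta2AR via internalization measured by FAP dye flow cytometry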). The following applies: Am2.2-beta2AR cells, FAP surface receptor flow cytometry; at 10 µM; stronger effect = higher value.
For assay [11], the target named is AP-2 complex subunit beta (Homo sapiens) (UniProt P63010). Nature of the assay: inhibitors of arrestin peptide binding to AP2, pilot screen, biochemical, validation set, GST-AP2 beads, flow cytometry (AID 504541;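 active = inhibition above 54%, about 3 SD of non-fluorescent compounds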;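 also: AP2 carries R879A mutation and is captured from E. coli lysate; bead-bound FITC arrestin peptide fluorescence measuring arrestin peptide binding to AP2; 0% = DMSO wells and 100% = excess unlabeled arrestin peptide control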). The following applies: FITC arrestin peptide, at 10 µM, stronger effect = higher value, AP2 beta2 appendage fragment, R879A mutant.
Assay [12] can be described thus: yeast V-ATPase proton transport modulators, S. cerevisiae, pHLuorin, HTS validation (AID 504600; in the data active = response above about 15%;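 also: plate controls were DMSO for no effect and reference compound for full effect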). Particulars: S. cerevisiae pHLuorin cytosolic pH, at 10 µM, stronger effect = higher value.
Assay [13] relates to anti-desmoglein-3 scFv antibody binding to human DSG3. Nature of the assay: inhibitors of anti-DSG3 scFv binding to DSG3, pilot screen, biochemical, validation compound set, bead-based, flow cytometry (AID 588368;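 active = binding below the plate cutoff, the plate median minus 3 SD, with a reading above zero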;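 also: signal is the median channel fluorescence of bead-bound GFP antibody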). Particulars: Protein G beads, DSG3-Fc, scFv-GFP binding, at 10 µM, stronger effect = lower value.
Assay [14] is described as follows: inhibitors of fungal efflux pumps CDR1, CDR2, MDR1, pilot screen, validation compound set, multiplex, phenotypic (AID 588506).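 Also: Nile Red retained in cells so higher fluorescence means more efflux inhibition; 0 = negative control wells and 1 = enniatin B 25 µM full block.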 Particulars: S. cerevisiae pump-expressing triplex, Nile Red efflux flow cytometry; at 10 µM; stronger effect = higher value; the pumps come from Candida albicans.
The target of assay [15] is ATP-binding cassette sub-family B member 6 (Homo sapiens) (UniProt Q9NP58). Nature of the assay: ABCB6 transporter inhibitors, pilot screen, K562-ABCB6 cells, flow cytometry, validation set (AID 588550;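 active = inhibition above the screen-wide mean plus 3 SD, about 51%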;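 also: 0% = DMSO wells and 100% = benzethonium chloride 70 µM positive control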). The following applies: K562-ABCB6 porphyrin accumulation, 1 h, at 10 µM, stronger effect = higher value.
Assay [16] is described as follows: promoters of myeloid differentiation in arrested cells, primary screen, cell-based, GFP/MAC1 double positive, flow cytometry, validation set (AID 588685;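 active = differentiation response of at least 50%, scaled between solvent and reference control, from cells with both markers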;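 also: compound exposure lasts four days before antibody staining and flow analysis; 0% = DMSO wells and 100% = 5 µM fulvestrant positive control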). Particulars: ER-HoxA9 marrow cells, stronger effect = higher value, normalized: vehicle 0, fulvestrant 100.

Inconclusive results are not listed. Calls of active or inactive are those of the source.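 The calls were made as follows, unless noted: active = efflux inhibition above 0.42, the validation set average plus 4 SD; inconclusive = no clear call, values can overlap the other calls; inactive = the rest.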

Chain of Beta-adrenergic receptor kinase 1 (Homo sapiens) (P25098 whole entry, looked up): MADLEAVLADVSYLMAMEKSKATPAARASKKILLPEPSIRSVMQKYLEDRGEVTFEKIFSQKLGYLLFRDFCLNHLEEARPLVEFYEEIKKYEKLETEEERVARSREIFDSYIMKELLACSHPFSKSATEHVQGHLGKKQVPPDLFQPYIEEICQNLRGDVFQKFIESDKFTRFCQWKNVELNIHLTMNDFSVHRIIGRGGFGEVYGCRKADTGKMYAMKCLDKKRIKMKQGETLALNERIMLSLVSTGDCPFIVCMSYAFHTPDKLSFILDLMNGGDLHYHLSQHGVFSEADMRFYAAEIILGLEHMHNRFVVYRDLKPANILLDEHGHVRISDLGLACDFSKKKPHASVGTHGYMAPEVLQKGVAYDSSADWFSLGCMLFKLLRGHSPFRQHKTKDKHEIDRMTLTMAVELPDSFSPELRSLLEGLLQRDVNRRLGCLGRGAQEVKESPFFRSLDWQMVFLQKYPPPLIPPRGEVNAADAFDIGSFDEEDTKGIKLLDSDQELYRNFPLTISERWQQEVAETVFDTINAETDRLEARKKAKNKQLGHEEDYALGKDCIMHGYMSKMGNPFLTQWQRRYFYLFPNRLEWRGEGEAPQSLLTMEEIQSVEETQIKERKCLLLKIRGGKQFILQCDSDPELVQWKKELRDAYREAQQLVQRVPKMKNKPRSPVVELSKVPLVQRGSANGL
Chain of Integrin beta-1 (Homo sapiens) + Integrin alpha-4 (Homo sapiens) (P05556 whole entry, looked up): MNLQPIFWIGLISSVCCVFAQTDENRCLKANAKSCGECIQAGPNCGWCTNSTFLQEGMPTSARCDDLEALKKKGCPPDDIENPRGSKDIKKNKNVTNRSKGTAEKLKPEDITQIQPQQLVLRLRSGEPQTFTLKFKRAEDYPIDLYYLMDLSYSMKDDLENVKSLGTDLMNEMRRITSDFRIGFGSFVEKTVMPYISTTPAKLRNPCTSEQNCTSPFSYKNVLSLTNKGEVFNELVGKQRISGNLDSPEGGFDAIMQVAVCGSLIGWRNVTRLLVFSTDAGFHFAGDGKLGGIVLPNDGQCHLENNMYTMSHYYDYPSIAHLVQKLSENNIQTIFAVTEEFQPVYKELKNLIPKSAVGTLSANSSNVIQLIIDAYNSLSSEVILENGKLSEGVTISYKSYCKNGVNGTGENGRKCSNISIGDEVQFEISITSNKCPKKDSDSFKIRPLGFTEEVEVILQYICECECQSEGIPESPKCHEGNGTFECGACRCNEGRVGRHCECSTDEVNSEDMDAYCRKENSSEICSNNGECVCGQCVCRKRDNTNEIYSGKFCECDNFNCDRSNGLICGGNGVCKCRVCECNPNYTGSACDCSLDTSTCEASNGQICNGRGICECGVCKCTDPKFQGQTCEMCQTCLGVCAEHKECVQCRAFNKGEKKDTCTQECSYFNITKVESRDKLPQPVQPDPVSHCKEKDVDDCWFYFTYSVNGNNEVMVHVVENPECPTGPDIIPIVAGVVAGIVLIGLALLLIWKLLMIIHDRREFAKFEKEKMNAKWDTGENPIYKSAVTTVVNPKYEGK
Chain of Integrin beta-1 (Homo sapiens) + Integrin alpha-4 (Homo sapiens) (P13612 whole entry, looked up): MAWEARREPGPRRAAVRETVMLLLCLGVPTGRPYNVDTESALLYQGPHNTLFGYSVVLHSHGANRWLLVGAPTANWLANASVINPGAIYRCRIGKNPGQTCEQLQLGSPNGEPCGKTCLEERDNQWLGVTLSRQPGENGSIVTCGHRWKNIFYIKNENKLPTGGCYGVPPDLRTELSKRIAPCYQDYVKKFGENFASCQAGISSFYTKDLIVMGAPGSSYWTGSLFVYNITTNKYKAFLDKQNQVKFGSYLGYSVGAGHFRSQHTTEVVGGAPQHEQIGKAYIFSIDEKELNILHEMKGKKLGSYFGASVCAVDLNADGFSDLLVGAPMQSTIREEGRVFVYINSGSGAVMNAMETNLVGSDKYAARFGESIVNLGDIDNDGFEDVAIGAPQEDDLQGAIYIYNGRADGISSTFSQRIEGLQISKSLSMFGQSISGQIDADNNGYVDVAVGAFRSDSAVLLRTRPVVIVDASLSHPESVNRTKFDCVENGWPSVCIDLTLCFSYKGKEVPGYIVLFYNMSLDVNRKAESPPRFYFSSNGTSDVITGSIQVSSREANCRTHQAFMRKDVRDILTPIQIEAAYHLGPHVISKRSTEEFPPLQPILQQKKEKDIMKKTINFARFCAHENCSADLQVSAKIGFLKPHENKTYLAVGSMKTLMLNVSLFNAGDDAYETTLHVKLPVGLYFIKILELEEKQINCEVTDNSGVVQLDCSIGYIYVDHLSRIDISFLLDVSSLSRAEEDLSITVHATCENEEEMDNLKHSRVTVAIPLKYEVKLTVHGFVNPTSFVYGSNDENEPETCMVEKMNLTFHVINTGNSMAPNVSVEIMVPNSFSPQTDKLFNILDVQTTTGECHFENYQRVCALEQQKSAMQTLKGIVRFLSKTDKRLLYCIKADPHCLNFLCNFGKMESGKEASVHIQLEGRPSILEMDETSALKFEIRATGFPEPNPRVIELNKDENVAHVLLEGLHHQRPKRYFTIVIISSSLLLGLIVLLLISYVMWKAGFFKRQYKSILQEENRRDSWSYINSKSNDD
Chain of Beta-2 adrenergic receptor (Homo sapiens) (P07550 whole entry, looked up): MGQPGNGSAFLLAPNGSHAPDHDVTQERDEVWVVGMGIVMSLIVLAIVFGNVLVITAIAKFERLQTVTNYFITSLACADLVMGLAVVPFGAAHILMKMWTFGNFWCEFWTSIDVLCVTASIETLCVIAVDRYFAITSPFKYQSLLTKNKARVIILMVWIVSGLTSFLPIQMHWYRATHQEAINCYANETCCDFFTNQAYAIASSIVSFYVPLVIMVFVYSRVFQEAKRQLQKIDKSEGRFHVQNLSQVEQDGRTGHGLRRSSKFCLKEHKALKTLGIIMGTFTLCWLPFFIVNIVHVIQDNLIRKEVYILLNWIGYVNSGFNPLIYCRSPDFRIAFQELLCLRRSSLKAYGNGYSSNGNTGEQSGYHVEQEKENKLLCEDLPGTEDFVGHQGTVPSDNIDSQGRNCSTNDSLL
Chain of ATP-binding cassette sub-family B member 6 (Homo sapiens) (Q9NP58 whole entry, looked up): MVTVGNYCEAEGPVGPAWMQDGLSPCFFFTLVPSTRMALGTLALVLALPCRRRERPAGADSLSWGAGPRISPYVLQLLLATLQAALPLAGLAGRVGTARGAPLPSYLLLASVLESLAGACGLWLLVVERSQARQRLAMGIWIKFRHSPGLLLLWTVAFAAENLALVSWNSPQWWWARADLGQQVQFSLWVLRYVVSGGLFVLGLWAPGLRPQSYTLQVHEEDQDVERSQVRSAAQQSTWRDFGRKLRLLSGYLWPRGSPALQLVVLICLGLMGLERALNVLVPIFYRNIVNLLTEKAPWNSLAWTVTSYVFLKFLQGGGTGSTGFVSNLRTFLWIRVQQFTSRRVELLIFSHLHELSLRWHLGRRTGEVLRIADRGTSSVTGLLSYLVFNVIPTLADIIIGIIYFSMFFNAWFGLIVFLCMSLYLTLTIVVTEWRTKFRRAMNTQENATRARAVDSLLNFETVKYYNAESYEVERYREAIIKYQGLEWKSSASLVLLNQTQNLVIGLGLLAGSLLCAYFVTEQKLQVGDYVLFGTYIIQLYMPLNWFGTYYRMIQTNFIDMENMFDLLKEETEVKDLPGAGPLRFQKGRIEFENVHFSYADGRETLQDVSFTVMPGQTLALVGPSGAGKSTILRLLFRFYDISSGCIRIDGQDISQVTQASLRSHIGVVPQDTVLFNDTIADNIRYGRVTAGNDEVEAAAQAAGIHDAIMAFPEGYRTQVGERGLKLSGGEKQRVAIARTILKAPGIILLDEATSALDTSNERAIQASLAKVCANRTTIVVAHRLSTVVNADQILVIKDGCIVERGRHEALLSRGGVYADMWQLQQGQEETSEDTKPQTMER
Chain of AP-2 complex subunit beta (Homo sapiens) (P63010 whole entry, looked up, the tested form may be a part, one chain of several): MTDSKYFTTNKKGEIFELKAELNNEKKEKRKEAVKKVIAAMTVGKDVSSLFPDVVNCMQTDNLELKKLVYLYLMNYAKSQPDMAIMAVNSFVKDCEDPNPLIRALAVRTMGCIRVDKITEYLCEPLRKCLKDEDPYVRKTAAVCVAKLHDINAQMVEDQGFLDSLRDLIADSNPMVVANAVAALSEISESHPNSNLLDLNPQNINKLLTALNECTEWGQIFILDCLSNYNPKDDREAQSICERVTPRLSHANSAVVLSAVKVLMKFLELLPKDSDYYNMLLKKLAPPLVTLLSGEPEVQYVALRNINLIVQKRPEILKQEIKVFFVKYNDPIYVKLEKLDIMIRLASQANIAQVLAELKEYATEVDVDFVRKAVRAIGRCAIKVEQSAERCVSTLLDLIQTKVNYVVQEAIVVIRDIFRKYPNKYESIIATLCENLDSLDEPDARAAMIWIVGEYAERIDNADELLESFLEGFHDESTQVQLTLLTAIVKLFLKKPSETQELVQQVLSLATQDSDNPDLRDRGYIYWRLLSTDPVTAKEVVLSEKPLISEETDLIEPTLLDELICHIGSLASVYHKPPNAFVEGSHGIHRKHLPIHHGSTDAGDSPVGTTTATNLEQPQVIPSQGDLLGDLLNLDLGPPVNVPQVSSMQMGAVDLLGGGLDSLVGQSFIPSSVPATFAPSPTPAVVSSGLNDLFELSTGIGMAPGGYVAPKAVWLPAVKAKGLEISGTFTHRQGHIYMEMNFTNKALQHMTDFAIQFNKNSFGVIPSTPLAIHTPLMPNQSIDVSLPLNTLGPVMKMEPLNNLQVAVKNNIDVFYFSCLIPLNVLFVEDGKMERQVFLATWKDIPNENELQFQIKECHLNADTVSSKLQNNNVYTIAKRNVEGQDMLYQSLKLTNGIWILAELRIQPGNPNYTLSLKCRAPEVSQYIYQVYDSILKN

In the case of `O=C(O)c1cc2cc(Cl)cc(Cl)c2oc1=O`, in [1], the percent of DMSO control GFP was 97.9% (inactive). Besides, the GFP response vs DMSO in [2] is 129% (inactive); in assay [4], 80.9% (inactive). Further, the percent response of DMSO control in assay [3] is 104% (inactive). The GFP response, % of DMSO in assay [5] is 93.1% (inactive). In addition, in assay [6], the double positive events was 41.9%. In assay [6], the vesicle binding response was 63.6% (active). In addition, the inhibition in assay [7] is -12.9% (inactive); in assay [11], 8.6% (inactive); in [15], 8% (inactive). Besides, the superoxide response (% of plate) in assay [8] is 113% (inactive). Also, the aptamer binding inhibition in assay [9] is 7% (inactive). In addition, the response in [10] was -14.8% (inactive); in assay [12] it was 10.3% (inactive). The binding (% of control) in assay [13] was 98.7% (inactive). Further, in assay [14], the efflux inhibition (fraction of control) was 0.05 (inactive). Further, the differentiation response in assay [16] was 27.8% (inactive).

`CC12CCC(C(=O)NNc3ccccc3)(C(=O)C1=O)C2(C)C` (stereo not drawn): in assay [1], the percent of DMSO control GFP is 104% (inactive). Also, the GFP response vs DMSO was 97.4% (inactive) in [2] and 94.8% (inactive) in [4]. The percent response of DMSO control in assay [3] was 102% (inactive). Moreover, the GFP response, % of DMSO in [5] was 100% (inactive). In assay [6], the double positive events turned out to be 62%. In assay [6], the vesicle binding response is 217% (inactive). Also, the inhibition in assay [7] was -30.5% (inactive); in [11] it was 19.1% (inactive); in assay [15] it was -14% (inactive). The superoxide response (% of plate) in assay [8] was 105% (inactive). Further, the aptamer binding inhibition in assay [9] is 8% (inactive). In addition, the response in assay [10] was -5.89% (inactive); in assay [12], -0.25% (inactive). Moreover, in assay [13], the binding (% of control) was 101% (inactive). Moreover, the efflux inhibition (fraction of control) in [14] is -0.03 (inactive). The differentiation response in assay [16] is 15.2% (inactive).

Consider `Brc1c(NC2=NCCN2)ccc2nccnc12`, for which the percent of DMSO control GFP in assay [1] was 95% (inactive). In addition, the GFP response vs DMSO in assay [2] was 105% (inactive); in assay [4] it was 119% (inactive). The percent response of DMSO control in [3] was 93.9% (inactive). In addition, the GFP response, % of DMSO in assay [5] was 103% (inactive). The same molecule returned a double positive events in [6] of 56.2%. In addition, the vesicle binding response in [6] is 191% (inactive). Moreover, the values for the inhibition in [7], in assay [11] and in assay [15] were 6.4% (inactive), 10.1% (inactive) and 1% (inactive), respectively. Moreover, the superoxide response (% of plate) in assay [8] was 95.4% (inactive). The aptamer binding inhibition in assay [9] was 3% (inactive). The response is -8.4% (inactive) in assay [10] and 0.44% (inactive) in [12]. Moreover, the binding (% of control) in assay [13] was 102% (inactive). In addition, in assay [14], the efflux inhibition (fraction of control) is -0.24 (inactive). In assay [16], the differentiation response is -12% (inactive).

For the molecule `CCN(CCCc1ccccc1)CCCc1ccccc1`, the percent of DMSO control GFP in [1] is 100% (inactive). In addition, the GFP response vs DMSO was 103% (inactive) in assay [2] and 106% (inactive) in assay [4]. Also, the percent response of DMSO control in assay [3] is 102% (inactive). Moreover, the GFP response, % of DMSO in assay [5] was 118% (inactive). This molecule also yielded a double positive events in assay [6] of 63.1%. In assay [6], the vesicle binding response is 202% (inactive). Further, the inhibition was 27.8% (inactive) in [7], 34.3% (inactive) in assay [11] and 3% (inactive) in assay [15]. The superoxide response (% of plate) in assay [8] is 118% (inactive). For the same molecule, the aptamer binding inhibition in assay [9] is 0% (inactive). Also, the response in [10] is -9.83% (inactive); in [12], -9.09% (inactive). The binding (% of control) in assay [13] is 103% (inactive). Further, in assay [14], the efflux inhibition (fraction of control) is 0.04 (inactive). In assay [16], the differentiation response is -9.91% (inactive).
